# PLCb3 inh = PLC-beta3 (human) inhibition, primary screen; AID 720704; Q01970; inhibition, % at 12.2 µM; 0.18% of 370,000 active; Purified PLC-beta3, fluorogenic substrate, fluorescence; in the data active means inhibition above about 11%
# Target sequence (Q01970 whole entry, looked up): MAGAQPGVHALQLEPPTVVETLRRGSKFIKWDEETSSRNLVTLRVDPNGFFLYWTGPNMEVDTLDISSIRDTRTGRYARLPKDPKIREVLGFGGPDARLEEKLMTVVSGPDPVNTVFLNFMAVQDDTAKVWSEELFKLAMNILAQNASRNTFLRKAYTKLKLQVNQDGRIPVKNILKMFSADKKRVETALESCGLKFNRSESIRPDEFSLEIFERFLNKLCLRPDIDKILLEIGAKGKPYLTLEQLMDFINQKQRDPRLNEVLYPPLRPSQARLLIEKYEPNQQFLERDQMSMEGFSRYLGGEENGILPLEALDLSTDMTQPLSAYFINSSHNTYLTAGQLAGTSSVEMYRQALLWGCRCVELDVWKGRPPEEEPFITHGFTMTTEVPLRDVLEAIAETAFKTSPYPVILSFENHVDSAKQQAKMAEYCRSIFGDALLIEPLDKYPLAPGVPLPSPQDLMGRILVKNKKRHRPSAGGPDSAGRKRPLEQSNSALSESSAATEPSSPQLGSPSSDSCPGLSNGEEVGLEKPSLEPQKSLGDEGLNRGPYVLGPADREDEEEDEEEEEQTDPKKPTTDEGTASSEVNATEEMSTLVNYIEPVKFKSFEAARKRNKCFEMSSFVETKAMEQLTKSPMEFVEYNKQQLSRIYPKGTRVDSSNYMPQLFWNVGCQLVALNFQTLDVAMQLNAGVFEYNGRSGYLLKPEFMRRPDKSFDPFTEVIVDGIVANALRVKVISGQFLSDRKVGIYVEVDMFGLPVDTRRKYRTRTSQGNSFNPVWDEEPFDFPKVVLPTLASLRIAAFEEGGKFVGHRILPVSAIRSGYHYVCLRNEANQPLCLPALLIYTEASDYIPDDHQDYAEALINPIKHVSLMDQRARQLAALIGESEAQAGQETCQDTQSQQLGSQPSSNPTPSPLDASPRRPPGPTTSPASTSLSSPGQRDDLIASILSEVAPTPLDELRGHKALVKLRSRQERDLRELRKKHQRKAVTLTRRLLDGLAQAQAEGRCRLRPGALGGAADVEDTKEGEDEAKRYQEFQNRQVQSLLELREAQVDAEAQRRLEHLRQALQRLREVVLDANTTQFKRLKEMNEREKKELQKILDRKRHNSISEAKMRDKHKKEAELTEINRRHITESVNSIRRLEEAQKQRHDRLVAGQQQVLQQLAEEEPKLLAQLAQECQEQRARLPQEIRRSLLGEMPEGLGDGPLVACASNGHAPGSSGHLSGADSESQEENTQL
# ADAM17 inh = inhibitors of human ADAM17 | P78536 | recombinant ADAM17, EDANS/DABCYL FRET peptide cleavage | inhibition, % at 6.95 µM | 0.83% of 370,000 active;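 active means inhibition above the mean of compounds lying between control limits plus 3 SD, set per campaign, cut at about 8.5% in these data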
# ADAM10 inh = inhibits human ADAM10; recombinant ADAM10, EDANS/DABCYL FRET peptide cleavage, 3 h; inhibition, % at 7 µM; 0.62% of 370,000 active; AID 720582;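 active means inhibition above a per-campaign cutoff equal to the mean of compounds falling between control-based bounds plus 3 SD, cut at about 20% in these data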
# proKLK7 act = activates the human kallikrein-7 zymogen; activation, % at 7 µM; 0.9% of 370,000 active; P49862; purified proKLK7, EDANS-DABCYL substrate fluorescence; 100% is mature enzyme control, 0% vehicle;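 active means activation above the mean of all tested compounds plus 3 SD, computed per campaign excluding outliers beyond control limits, cut at about 13% in these data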
# PLCg1 inh = inhibitors of human phospholipase C gamma1. P19174. purified PLC-gamma1, fluorogenic substrate, fluorescence. inhibition, % at 12.2 µM. 0.84% of 370,000 active
# PLCg1 ctr = counter-screen for PLC-beta3 inhibitors: inhibitors of human PLC-gamma1; shares compounds with PLCg1 inh; purified PLC-gamma1, fluorogenic substrate, fluorescence; inhibition, % at 12.3 µM; 3.1% of 3,300 active; AID 743258
# PLCb3 confirm = confirmation of human PLC-beta3 inhibitors; shares compounds with PLCg1 inh; purified PLC-beta3, fluorogenic substrate fluorescence; inhibition, % at 12.3 µM; 1% of 3,300 active; AID 743261; in the data active means inhibition above about 11%
# Numbers stand for hits; . = inactive; / = no result given. A selection: hits, their analogues and other compounds. The true share with any hit is near 2.9%. Unless noted, no stated cut-off is given here; in the data, active means inhibition above about 9.5%; inactive means the rest.
SMILES,PLCb3 inh,ADAM17 inh,ADAM10 inh,proKLK7 act,PLCg1 inh,PLCg1 ctr,PLCb3 confirm
COC(=O)[C@H]1C[C@@]2(O)CN(S(=O)(=O)c3ccc(C)cc3)C[C@@]2(OC(=O)NC2CCCC2)C[C@H]1C(=O)OC,.,.,.,.,9.7,.,.
O=C(C1CCCN(S(=O)(=O)c2cccc3nonc23)C1)N1CCN(c2ccccc2Cl)CC1 (stereo unspecified),.,.,.,.,14,.,.
O=C(CC1SC(=NC2CCCCC2)NC1=O)Nc1ccccc1 (stereo unspecified),.,.,.,.,11,.,.
N/C(=N\OC(=O)c1cccs1)C1(c2ccc(Cl)cc2Cl)CC1,.,.,.,.,.,/,/
N#CC(c1ccc(Cl)cc1)c1ccc(Cl)nn1 (stereo unspecified),12,.,.,.,.,.,.
CCc1ccccc1NC(=O)NCc1cccnc1,.,.,.,.,.,/,/
CCOC(=O)C1CCCN(Cc2ccccc2OCC)C1 (stereo unspecified),.,.,.,.,.,/,/
O=C(Nc1ccccc1)c1ccc(S(=O)(=O)NCc2ccco2)cc1,.,.,.,.,13,.,.
COc1ccc(N2CCN(C(CNC(=O)C(=O)NCCC3=CCCCC3)c3ccco3)CC2)cc1 (stereo unspecified),.,.,.,.,.,/,/
CCN(CC)c1ccc(NC(=O)c2ccccc2OCC(=O)OC)cc1,.,.,.,.,.,/,/
COc1ccc(CCN2C(=S)N(C)C(=O)C2CC(=O)Nc2ccc(OC)cc2)cc1 (stereo unspecified),.,.,.,.,.,/,/
CCCCOC(=O)Nc1cc(Cl)ccc1C,.,.,.,.,.,/,/
NC(=O)C[n+]1cccc2ccccc21,.,.,.,.,.,/,/
O=C(CSc1ccc(Cl)cc1)N1CCN(c2c(Cl)cccc2[N+](=O)[O-])CC1,.,.,.,.,.,/,/
CC(=O)c1ccc(NS(=O)(=O)c2ccc([N+](=O)[O-])cc2)cc1,17,.,.,.,.,.,.
COCC(=O)Nc1ccc(N2CCOCC2)c(S(=O)(=O)Nc2ccc(OC)cc2)c1,.,.,.,.,.,/,/
O=C(NCCO)c1cccc(Nc2nc(-c3ccccc3)c3cc(Cl)ccc3n2)c1,.,.,.,.,.,/,/
O=C(NC1CCCC1)C(c1ccccc1)N(C(=O)c1ccco1)C1CCCC1 (stereo unspecified),.,.,.,.,9.9,.,.
Cc1nn(-c2ccccc2)c(N)c1N=Nc1cccnc1,11,.,.,.,.,.,.
CCOC(=O)Nc1ccc2c(COC(=O)CN(C)S(=O)(=O)c3ccc(C)cc3)cc(=O)oc2c1,.,.,.,.,.,/,/
CC(=O)c1cccc(-c2ccnc3c2CC(C(=O)Nc2cccc(N(C)C)c2)O3)c1 (stereo unspecified),.,.,.,.,.,/,/
Cc1c(-c2nnc(SCC(=O)O)n2-c2ccccc2Br)nnn1-c1ccccc1,.,.,.,.,14,.,.
Cc1cc(C)c(CSc2nnnn2-c2ccc(C(=O)O)cc2)c(C)c1,.,.,.,.,12,.,.
Cc1ccc2[nH]c(=O)c3cc(C(=O)NCCC(C)C)sc3c2c1,.,.,.,.,.,/,/
CCOC(=O)C1(Cc2cccc(Cl)c2)CCCN(C(=O)c2cc(C)n(C)n2)C1 (stereo unspecified),.,.,.,.,10,.,.
SMILES,PLCb3 inh,ADAM17 inh,ADAM10 inh,proKLK7 act,PLCg1 inh,PLCg1 ctr,PLCb3 confirm
CCOC(=O)Nc1cc(=O)c([N+](=O)[O-])c(N)[nH]1,13,.,.,.,.,.,.
CCn1cc(S(=O)(=O)c2ccccc2)c(=O)c2cc(F)c(N3CCN(C)CC3)cc21,.,.,.,.,.,/,/
CCc1ccc(OCC(=O)NC(C)(C)C)cc1,.,.,.,.,10.4,.,.
Cc1ccc(C)c(Cn2c3ccccc3c3cnn(CC(=O)NCCCN4CCOCC4)c(=O)c32)c1,.,.,.,.,.,/,/
COc1ccc(CCNC(=O)/C(=C/c2cccnc2)NC(=O)c2ccccc2)cc1OC,.,.,.,.,.,/,/
Cc1nnc(SCC(=O)NC2CCCc3ccccc32)n1-c1ccccc1 (stereo unspecified),.,.,.,.,11,.,.
Nc1nc2ncccn2c1-c1ccc(F)cc1,.,.,.,.,.,/,/
Fc1ccc(CNCCC(Cc2ccccc2)c2ccco2)cc1 (stereo unspecified),.,.,.,.,.,/,/
Cc1ccc(-n2cc(CN3CCC(O)(c4ccccn4)CC3)c(-c3ccc(F)cc3)n2)cc1,.,.,.,.,9.8,.,.
COc1ccc(S(=O)(=O)N2CCOC2CNC(=O)C(=O)NCc2ccccc2OC)cc1 (stereo unspecified),.,.,.,.,.,/,/
O=C(c1cc(O)c(O)c([N+](=O)[O-])c1)c1ccccc1F,.,.,.,.,10.0,.,.
CCOc1cccc(CN2CCC(n3nccc3NC(=O)c3ccc4c(c3)OCO4)CC2)c1,.,.,.,.,10,.,.
O=C(c1ccccc1-c1ncc[nH]1)N1CCCC(Nc2ccc(F)cc2)C1 (stereo unspecified),.,.,.,.,.,/,/
CCOC(=O)c1c(C)oc2ccc(OCC(N)=O)cc12,11,.,.,.,15,.,.
COc1ccc(OCC(=O)NCCC2=CCCCC2)c([N+](=O)[O-])c1,.,.,.,.,10.1,.,.
CCn1cc(CN2CCC(n3nccc3NC(=O)CCOc3ccccc3)CC2)cn1,.,.,.,.,13,.,.
O=C(Nc1ccnn1C1CCN(CCCC2CCCC2)CC1)c1ccccc1Cl,.,.,.,.,10.9,.,.
CC(=O)Nc1ccc(-c2ccnc3c2CC(C)(C(=O)NC(C)C)O3)cc1 (stereo unspecified),.,.,.,.,12,.,.
CCc1ccc(C2(C)SC(NC(C)=O)=NN2C(C)=O)cc1 (stereo unspecified),.,.,.,.,13.0,.,.
O=C(NCCc1csc(-c2cccnc2)n1)c1ccc(Cl)cc1,.,.,.,.,13,.,.
CCCCCC(=O)N1C[C@@H](O)[C@H](n2cc(COC(=O)c3ccccc3)nn2)C[C@@H]1c1ccc(C)cc1,.,.,.,.,.,/,/
COc1cccc2cc(C(=O)NCC3CCCO3)c(=O)oc12 (stereo unspecified),.,.,.,.,.,/,/
O=C(Nc1ccncc1)c1cccc(S(=O)(=O)N2CCCC2)c1,.,.,.,.,10,.,.
CCOC(=O)c1c(NC(=O)C2C3CCC(O3)C2C(=O)O)sc(C)c1-c1ccc(F)cc1 (stereo unspecified),.,.,.,.,.,/,/
